A selection: hits, their analogues and other compounds. The true share with any hit is near 6.5%.
NADH coupling: inhibitors of PK/LDH coupling enzymes, profiling panel, artefact control, biochemical, MLSMR library. coupled PK/LDH NADH assays, four targets. IC50, µM (highest dose often 10 µM), inactives show at the top dose inhibition. actives 0.02% (n = 65,000);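 active = single-dose screening hits from any of four coupled enzyme assays that gave an IC50 when retested across doses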;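 note: the DPM-DC format reads NADH fluorescence rather than 340 nm absorbance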
Spn DPM-DC inh: S. pneumoniae DPM-DC inhibitors, primary screen, biochemical, PK/LDH-coupled NADH fluorescence. purified DPM-DC. calls only at 10 µM. actives 0.49% (n = 65,000). AID 556, 2006;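 active = the 320 compounds with the highest percent inhibition in the single-dose primary screen, excluding strongly autofluorescent ones, cut at about 32% in these data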;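 note: kinetic rate of NADH fluorescence loss reporting ADP formed by the decarboxylase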
Fluor 339 460: intrinsic fluorescence of library compounds, ex339/em460 – biochemical, MLSMR library, data from DPM-DC assay, artefact control, profiling panel; compound autofluorescence, ex339/em460 nm, NADH buffer; hits give high values; 1 = no-compound wells, NADH background; AID 709, 2007; actives 5.5% (n = 65,000); fluorescence fold increase at 10 µM;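 active = at 10 µM, mean starting fluorescence two-fold or more over control wells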;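 note: signal is the first read of a kinetic run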
Abs 340nm: compound light absorbance at 340 nm, profiling panel, artefact control, biochemical, MLSMR library, data from PS, PMK, MK assays | 65,000 tested, under 10 active | fold change at 10 µM | compound absorbance at 340 nm, fold over control;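 active = at 10 µM dose, initial 340 nm absorbance at least 2 fold that of control wells; inactive = change under 2 fold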;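 note: initial absorbance extrapolated from kinetic A340 decline of NADH oxidation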
Spn MK inh: S. pneumoniae MK inhibitors, primary screen, biochemical, PK/LDH-coupled NADH absorbance; mevalonate kinase [Streptococcus pneumoniae D39]; purified MK, PK/LDH-coupled NADH absorbance 340 nm; inhibition, % at 10 µM; actives 0.48% (n = 65,000);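 active = ranked among the strongest by inhibition in the single 10 µM screen, a fixed top-ranked set picked for dose follow-up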
PMK inhibit: S. pneumoniae PMK inhibitors, primary screen, biochemical, mevalonate pathway, pilot trial included; phosphomevalonate kinase (Streptococcus pneumoniae D39); purified PMK, PK/LDH-coupled NADH absorbance 340 nm; inhibition, % at 10 µM; actives 0.49% (n = 65,000);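 active = top-ranked compounds by inhibition in the single 10 µM screen, taking a fixed number of the strongest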;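 note: 0% = full reaction with DMSO carrier and 100% = background rate without enzyme reaction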
Numbers without * were called inactive; i = inactive; x = not tested or not shown; + = active, no number; [ ] = dose if it differs, or a comment.

SMILES	NADH coupling	Spn DPM-DC inh	Fluor 339 460	Abs 340nm	Spn MK inh	PMK inhibit
COCc1nc(-c2ccc(-c3ccc(OC)cc3)nc2OC)no1	2%	x	2.1*	1.1	2	2
CCn1nnc(NC(=O)c2cccc(-c3cc4ccccc4oc3=O)c2)n1	38%	x	3.9*	1.2	67*	9
Cc1ccc(S(=O)(=O)c2cc3c(=O)n4ccccc4nc3n(Cc3ccco3)c2=N)cc1C	1%	x	3.5*	1	2	0
CN1CCN(CCCNC(=O)c2ccc3c(c2)N(Cc2ccccc2)CCS3)CC1	8%	x	2.1*	1.1	0	16
CCOc1ccc(N(Cc2cc3cc(OC)ccc3[nH]c2=O)C(=O)C2CCCO2)cc1 (configuration not stated)	8%	i	3*	1.1	1	0
CC1CCCN(c2ncnc3c2cnn3-c2ccccc2)C1 (configuration not stated)	6%	i	0.92	1	4	10
O=c1oc2ccccc2cc1-c1nnc(-c2cccc(Br)c2)o1	2%	x	3.9*	1.1	4	0
CCC(C)NC(=O)CSC1=Nc2ccccc2C2=NC(CC(=O)NCc3ccc(F)cc3)C(=O)N12 (configuration not stated)	8%	i	2.8*	1	17	8
Nc1cc(C(=O)O)ccc1Nc1ccccc1	10%	+	1.8	1	5	10
CCCCC(=O)Nc1ccc(C(N)=O)cc1	17%	+	1.1	0.99	6	0
O=C(CSc1ccc2nnc(-c3ccccc3)n2n1)NCC1CCCO1 (configuration not stated)	10%	i	2.2*	0.99	5	13
C=CCn1cnc2c(c1=O)c1nc3ccccc3nc1n2-c1ccc(Cl)cc1	5%	i	1.2	1	11	3
COc1ccc(N(C(=O)c2ccco2)S(=O)(=O)c2cc(OC)ccc2OC)cc1	2%	i	1	0.99	11	0
COc1ccccc1N1CCN(CC(=O)Nc2cc(C)nn2-c2nc(C)cc(C)n2)CC1	3%	i	1.1	1.1	2	8
CC(C)NC(=O)c1ccc2c(c1)N(CC(=O)N1CCOCC1)C(=O)C(C)(C)O2	4%	i	1.1	1	0	12
FC(F)(F)c1cccc(N2CCN(Cc3ccoc3)CC2)c1	21%	i	1.1	1.1	50*	12
Cc1cccn2c(=O)c3cc(C(=O)NCCCN4CCCC4=O)n(C)c3nc12	6%	x	5*	1.1	0	12
COCC(=O)Nc1nc2n(n1)C(c1ccccc1)CC(c1ccc(OC)cc1)N2 (configuration not stated)	8%	i	2.7*	1.1	8	3
O=C(c1nc2n(n1)C(c1ccc(Cl)cc1)C=C(c1ccccc1)N2)N1CCOCC1 (configuration not stated)	2%	i	1.4	1	2	0
CCOC(=O)c1ccc(N2C(=O)C(O)=C(C(C)=O)C2c2ccc(O)c(OC)c2)cc1 (configuration not stated)	4%	i	1.1	1.1	5	7
COCCN1CC(O)=C(c2nc3ccccc3c(=O)[nH]2)C1=N	4%	x	3.7*	1.1	8	0
CCCNC(=O)N1CCN(S(=O)(=O)c2ccc(C)c(C)c2)CC1	4%	i	1	1	0	3
N#Cc1nc(-c2ccco2)oc1N1CCN(c2cccc(Cl)c2)CC1	6%	i	1.2	1	12	11
CCOC(=O)c1cnn2c1[nH]c(=O)c1ccccc12	6%	x	2.3*	1	6	6
COc1cc(CNc2ccc3[nH]c(=O)[nH]c3c2)cc(Cl)c1OCC(=O)NC(C)(C)C	11%	i	3*	1.1	2	4
SMILES	NADH coupling	Spn DPM-DC inh	Fluor 339 460	Abs 340nm	Spn MK inh	PMK inhibit
COCCn1nnnc1C(c1cc2cc(C)ccc2[nH]c1=O)N1CCCCCC1 (configuration not stated)	9%	i	1.4	1.1	9	13
OCCN1CCN(c2nc(-c3ccccc3)nc3c2oc2ccccc23)CC1	10%	i	1.1	1	9	17
Brc1c(CSc2nc3ccccc3o2)nc2ncccn12	10%	x	5*	1	10	9
CC(=O)C(C)Oc1ccc2c3c(c(=O)oc2c1)CCCC3 (configuration not stated)	10%	x	2.1*	1.1	8	12
CC(=O)c1c(C)[nH]c(C(=O)OCn2nnc3ccccc3c2=O)c1C	7%	i	0.99	1	0	20
CN1CCCc2cc3c(C(F)(F)F)cc(=O)oc3nc21	5%	x	2.2*	1	4	5
Cc1ccc(-n2c(SCc3cn4ccsc4n3)nc3ccccc3c2=O)cc1	3%	i	1.1	1	3	7
CCCCn1c(=O)[nH]c(=O)c2c1nc(-c1ccncc1)n2CCOC	5%	i	1.4	0.99	30	5
CCc1cc2c(CN3CCN(CC)CC3)cc(=O)oc2cc1O	5%	x	3.8*	1.1	1	8
CCOc1ccc(C2c3c(oc4cc(C)c(C)cc4c3=O)C(=O)N2CCCN(C)C)cc1OC (configuration not stated)	14%	i	1.1	1.1	10	28*
COc1nc(C)ccc1-c1noc(-c2ccco2)n1	8%	i	1.1	1	8	7
COc1cccc(Cn2c(=S)[nH]c3ccc(N4CCOCC4)cc3c2=O)c1	21%	+	3.7*	1.1	7	16
CSc1ccc(/C=N/n2nnnc2N)cc1	10%	x	5*	1.2	12	7
CCOc1ccccc1Oc1coc2cc(OC(=O)c3ccco3)ccc2c1=O	6%	i	1.5	1.1	9	0
O=C(c1cc2nc(-c3ccccc3)cc(C(F)(F)F)n2n1)N1CCOCC1	2%	i	1.3	1.1	3	3
CCCc1cc(=O)oc2cc3occ(C)c3cc12	14%	x	2.2*	1.1	9	19
CCOC(=O)CSc1nc(-c2ccc3c(c2)OCO3)ccc1C#N	6%	x	2.2*	1	7	4
COc1ccc(C(=O)N2CCN(c3nc4cc(C)ccc4cc3C#N)CC2)c(OC)c1	2%	i	1.4	1	6	6
COc1ccc2c(c1)C1(C)CC(C)(C)N2C(=O)N1c1ccccc1 (configuration not stated)	10%	+	1.4	0.98	2	0
CN(C)S(=O)(=O)c1cccc(COC(=O)C2=COCCO2)c1	6%	i	1.1	0.98	5	12
CCCn1c(SCC(N)=O)nnc1-c1ccco1	9%	i	1	0.97	10	16
CCOC(=O)COc1ccc2c(c1)C(=O)CC1(CCN(C(C)=O)CC1)O2	10%	x	4.8*	1	0	19
Nc1c(C(=O)NCC2CCCO2)c2nc3ccccc3nc2n1/N=C/c1ccncc1 (configuration not stated)	3%	i	1.1	1.1	1	9
Cc1cc2n(n1)C(c1c[nH]c3ccccc13)Nc1ccccc1-2 (configuration not stated)	7%	i	2.4*	1.1	0	0

Bioassay records as filed in PubChem BioAssay.
